Data taken from PubChem BioAssay AID1986 (Sanford-Burnham Center for Chemical Genomics, 2009).
In all, about 290,000 compounds went through this assay and about 890 (0.31%) were called active. Cut-off read from the data, not from the text of the source: active = inhibition mostly above about 52% (no sharp cut-off); inactive = mostly below about 76%. Only a selection was taken, and actives are over-represented in it overall.

Assay: inhibitors of HIV fusion peptide binding, primary screen, biochemical, uHTS, fluorescence dequenching (AID 1986)
Settings: cell-free peptide binding, 30 min, stronger effect = higher value
[1] = measured here: repeat confirmation average inhibition, at 18.6 µM

SMILES | inhibition (at 20 µM) | inhibition [1]
CCCN1C(=O)/C(=C/c2c(N3CCNC(=O)C3CC(=O)OCC)nc3c(C)cccn3c2=O)SC1=S (stereo unspecified) | 146% (inactive) | –
CC1CCN(C(=O)CSc2nc3ccccc3c(=O)[nH]2)CC1 | -0.9% (inactive) | –
Cc1c(N=C2N=C(NC(=O)c3cccs3)c3ccccc32)c(=O)n(-c2ccccc2)n1C | 75.3% (active) | –
CSc1nc(-c2ccc(C)cc2)[nH]c1S(=O)(=O)c1ccccc1 | -0.2% (inactive) | –
Cc1ccc(S(=O)(=O)/N=C2/NC(=O)/C(=C/c3ccncc3)S2)cc1 | 0.8% (inactive) | –
COc1cc2c(cc1OC)-c1cc3ccc4c(c3c[n+]1CC2)OCO4 | 120% (active) | 70.7%
COc1cc(C2CC(=O)Nc3c2c(=O)nc2c(C)cccn32)cc(OC)c1OC (stereo unspecified) | 0% (inactive) | –
CCC(C)N1C(=O)/C(=C/c2c(NCCCOC(C)C)nc3c(C)cccn3c2=O)SC1=S (stereo unspecified) | 75.6% (active) | 144%
Oc1ccccc1N=Cc1c(O)ccc2ccccc12 | 67.4% (active) | –
Cc1ccccc1C(=O)Nc1ccc2c(C#N)c3nc4ccccc4nc3n2c1 | 92.7% (active) | –
O=c1cc2oc3cc(O)c(O)cc3c(-c3ccccc3O)c-2cc1O | 148% (inactive) | –
Cc1ccc(/C=C2\SC(=S)N(Cc3ccccc3)C2=O)o1 | -3.6% (inactive) | –
O=C1NC(=S)/C(=C\c2ccc(-c3ccccc3Cl)o2)S1 | 70.7% (inactive) | 0.5%
CCOc1ccc(N2C(=O)C3Sc4[nH]c(=O)sc4C(/C=C/c4ccccc4)C3C2=O)cc1 (stereo unspecified) | 53.6% (active) | –
N=C1/C(=C\c2coc3ccccc3c2=O)C(=O)N=C2SC(c3ccncc3)=NN12 | 146% (inactive) | –
O=C(CSc1nnc(C2CCCCC2)o1)Nc1ccccc1Cl | 2.8% (inactive) | –
O=C(c1cc(-c2ccco2)nn1-c1cccc(Cl)c1)N1CCCCC1 | 15% (inactive) | –
Cc1cc2nc(-c3ccc(SCc4ccc(C#N)cc4)nc3)[nH]c2cc1C | 8.6% (inactive) | –
O=C(NC(=S)Nc1ccc2oc(=O)ccc2c1)c1ccccc1F | -0.2% (inactive) | –
COc1cc(N2CCCC2)c(OC)cc1/C=C(/C#N)c1ccc(F)cc1 | 15.6% (inactive) | –
CC(=O)Oc1ccc(/C=N/NC2=NS(=O)(=O)c3ccccc32)cc1 | 0.3% (inactive) | –
CCOc1ccc(-c2nn(-c3ccccc3)cc2/C=C2\SC(=S)N(Cc3ccco3)C2=O)cc1 | 17.3% (inactive) | –
N#C/C(=N\Nc1ccc(S(=O)(=O)N2CCCCCC2)cc1)C(N)=S | 9.5% (inactive) | –
NC(=O)C1CCN(C(=O)COc2ccc3c4c(c(=O)oc3c2)CCCC4)CC1 | -2.1% (inactive) | –
CC(C)c1ccc(S(=O)(=O)/N=C2/C=CC(=O)c3ccccc32)cc1 | 3.8% (inactive) | –
CCN(CC)S(=O)(=O)c1ccc(C(=O)/C=C/c2ccc(-c3ccc([N+](=O)[O-])cc3)o2)cc1 | 73.1% (active) | 88.1%
CCC(=O)Nc1cc(Cl)ccc1C(=O)O | -0.2% (inactive) | –

SMILES | inhibition (at 20 µM) | inhibition [1]
COc1ccccc1C(=O)Nc1ccccn1 | 0.9% (inactive) | –
CCN1CC=C2C(C#N)=C(N)C(C#N)(C#N)[C@H](c3cccc(OC)c3OC)[C@H]2C1 | 61.5% (active) | –
N#Cc1ccc(CSc2nnc(NC(=O)CN3C(=O)C4CC=CCC4C3=O)s2)cc1 (stereo unspecified) | 6.4% (inactive) | –
O=C(CN1C(=O)/C(=C/c2ccco2)SC1=S)Nc1ccc(C(=O)O)c(O)c1 | 76.4% (active) | –
COc1ccccc1/C=C/C=C1\Oc2c(ccc(O)c2CN2CCN(CCO)CC2)C1=O | 122% (active) | –
CC1CCCN(C2(O)C(=O)Nc3ccc(Cl)cc32)C1 (stereo unspecified) | -0.9% (inactive) | –
CC(C)Cc1ccc(CN2CCCC(NC(=O)CCN3CCCO3)C2)cc1 (stereo unspecified) | -1.9% (inactive) | –
O=C(O)/C=C/c1ccc([N+](=O)[O-])o1 | 5.1% (inactive) | –
O=S(=O)(Nc1ccc(-c2csc(-c3ccccc3)n2)cc1)c1ccc(F)cc1 | 0% (inactive) | –
O=C(CSc1nc(O)cc(=O)[nH]1)N1c2ccccc2Sc2ccccc21 | 2.6% (inactive) | –
CCS(=O)(=O)C1=NN2C(=N)/C(=C\c3ccc(OC(=O)c4ccco4)c(OC)c3)C(=O)N=C2S1 | 34.9% (inactive) | –
O=Cc1ccc(-c2cccc(C(=O)O)c2)o1 | 2.4% (inactive) | –
COc1cccc(-n2c(C)cc(/C=C3/C(=N)N4C(=NC3=O)SN=C4S(C)(=O)=O)c2C)c1 | 148% (inactive) | –
CCC1=NN2C(=N)/C(=C\c3cccn3-c3ccc(Cl)cc3)C(=O)N=C2S1 | 30.5% (inactive) | –
COCCCN(C(=O)c1ccco1)c1nc(-c2ccc(OC)cc2)cs1 | 2.9% (inactive) | –
CCOCCCNc1nc2c(C)cccn2c(=O)c1/C=C1\SC(=S)N(CC(C)C)C1=O | 58.9% (active) | 63.6%
CSc1nc(=O)n2cccc(C)c2n1 | 3.1% (inactive) | –
O=C(Oc1ccc2c(c1)O/C(=C\c1ccncc1)C2=O)c1ccccc1 | 86.3% (inactive) | 3%
COc1cc(N2CCCC2)c(OC)cc1/C=C(/C#N)c1ccc(Br)cc1 | -0.2% (inactive) | –
COc1cc2c(cc1OC)CN(C(=O)c1sc(-c3cnccn3)nc1C)CC2 | 0.1% (inactive) | –
N#Cc1cc(C(=O)c2ccccc2O)cn(-c2nccs2)c1=O | 52.8% (active) | 99.4%
O=C(Oc1cccc(-n2cnnn2)c1)c1ccco1 | 12% (inactive) | –
COc1ccc(CN(CC(=O)NC2CCCC2)C(=O)CN2C(=O)COc3ccccc32)cc1 | 0.4% (inactive) | –
CCn1cc(C(=O)N2CCCC2)c(=O)c2cc(S(=O)(=O)N3CC(C)CC(C)C3)ccc21 (stereo unspecified) | 1.1% (inactive) | –
CCOc1cc(CNCCCN2CCOCC2)cc(Br)c1OCc1ccccc1Cl | 0.9% (inactive) | –
Cn1c(=O)n(C)c2cc(/C=N/NC(=O)c3ccncc3)ccc21 | 1.3% (inactive) | –
COc1cc([N+](=O)[O-])ccc1N1C(=O)CC(Sc2nccc(C)n2)C1=O (stereo unspecified) | -1% (inactive) | –
